Test results: PubChem BioAssay (NCI)
Compounds without any hit were thinned out: in the full panel of roughly 83,000, 20% have a hit.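 Cells were grown in 96-well plates and exposed to the test compound at a single concentration for 48 hours; results are reported as percent growth, with values below 10 considered active.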 The source made the active and inactive calls.

system: HT29 colon; assay: NCI-60 one-dose screen, 48 h (100 = growth as untreated, 0 = no growth, -100 = all killed); details: 10 µM unless noted

| Compound | growth |
| --- | --- |
| Cc1cc(Cl)ccc1Nc1nc(C(F)(F)F)ccc1C(=O)N/N=C/c1ccc(Cl)cc1 | 3.44% (active) |
| Cc1sc2nc3c4ccccc4c(NCCCN(C)C)nn3c(=O)c2c1C | -17.8% (active) |
| C[C@H](C(=O)N[C@@H](Cc1ccc(-c2ccccc2)cc1)C(=O)NC1CC(C)(C)NC(C)(C)C1)c1ccc(-c2ccccc2)c(F)c1 | -61.2% (active) |
| Cc1csc(C#Cc2cncc(O)c2)n1 | 110% (inactive) |
| CN[C@@H]1C(OC2[C@H](O[C@H]3[C@H](O)[C@@H](O)[C@H](N=C(N)N)[C@@H](O)[C@@H]3N=C(N)N)OC(C)[C@]2(O)CO)OC(CO)C(O)C1O (some centres not stated) | 98.5% (inactive) |
| COCCOCCOCCOCCOc1ccc2c(c1)C(=O)c1nc3ncccc3c(=O)n1-2 | -39.3% (active) |
| N#CC1c2ccccc2C=CN1C(=O)N(c1ccccc1)c1ccccc1 (configuration not stated) | 57.2% (inactive) |
| Nc1ccc2c(c1)C(=O)c1cc(Cl)c(Cl)cc1-2 | 104% (inactive) |
| COc1ccc2c(c1)C(=Nc1cc(OC)c(OC)c(OC)c1)C(=O)N2 | 115% (inactive) |
| CN(C)CCCN=c1cc2c(=O)n(CCCN(C)C)c(=O)c3c(NCCCN(C)C)cc4c(O)n(CCCN(C)C)c(=O)c1c4c3-2 | -42.2% (active) |
| COc1ccc(-c2cnc(SCC(=O)Nc3ccc(-c4nc5ccccc5s4)cc3)n2-c2ccc(OC)cc2)cc1 | 92.7% (inactive) |
| O=c1[nH]cc(Nc2cc(Cl)c3nonc3c2[N+](=O)[O-])c(=O)[nH]1 | 132% (inactive) |
| CCOC(=O)Nc1cc(-c2ccc(C)c(NS(C)(=O)=O)c2)nn2c(C)nnc12 | 9.76% (active) |
| NS(=O)(=O)c1cc2c(cc1Cl)NC=NS2(=O)=O | 94.7% (inactive) |
| COc1ccc2ncccc2c1Cc1c(OC)ccc2ncccc12 | 30% (inactive) |
| c1ccc(-c2n(Cc3ccc4ccccc4c3)cc[n+]2Cc2ccc3ccccc3c2)cc1 | -83.8% (active) |
| Nc1nc(Nc2ccccc2SSc2ccccc2Nc2nc(N)nc(-c3cccc(Cl)c3)n2)nc(-c2cccc(Cl)c2)n1 | 104% (inactive) |
| CC1CN(CC(O)c2ccc(Br)cc2)CCO1 (configuration not stated) | 113% (inactive) |
| CC[C@@H](C)/C=C(C)/C=C/C(=O)c1c(O)c(-c2ccc(O)cc2)cn(OC2CC(=O)CCC(C)OC(=O)CC2O)c1=O (some centres not stated) | 29.5% (inactive) |
| CCCCc1n(Cc2ccc3ccccc3c2)cc[n+]1Cc1ccc2ccccc2c1 | -34.4% (active) |
| COc1cc(/C=C2\SC(N3CCCCC3)=NC2=O)ccc1OCCCCCCOc1ccc(/C=C2\SC(N3CCCCC3)=NC2=O)cc1OC | -13.8% (active) |
| CCCCCCCCN(CCO)CCCCCCCC | 103% (inactive) |
